An excerpt weighted towards active compounds, which were near 4.7% of everything screened.
D1 potentiator – human D1 dopamine receptor positive modulation | HEK293 TREx D1 cells, calcium flux, dopamine EC20 potentiation | potentiation, % at 10 µM | 0.036% of 360,000 active; in the data active means potentiation above about 30%; further: 0% is about no effect
TRHR agonist – agonists of human TRH receptor. TRHR cells, calcium flux fluo-8, FDSS agonist mode. activation, % at 2 µM. 0.18% of 360,000 active. AID 493084; further: 0% is about no effect
Target sequence (P34981 whole entry, looked up): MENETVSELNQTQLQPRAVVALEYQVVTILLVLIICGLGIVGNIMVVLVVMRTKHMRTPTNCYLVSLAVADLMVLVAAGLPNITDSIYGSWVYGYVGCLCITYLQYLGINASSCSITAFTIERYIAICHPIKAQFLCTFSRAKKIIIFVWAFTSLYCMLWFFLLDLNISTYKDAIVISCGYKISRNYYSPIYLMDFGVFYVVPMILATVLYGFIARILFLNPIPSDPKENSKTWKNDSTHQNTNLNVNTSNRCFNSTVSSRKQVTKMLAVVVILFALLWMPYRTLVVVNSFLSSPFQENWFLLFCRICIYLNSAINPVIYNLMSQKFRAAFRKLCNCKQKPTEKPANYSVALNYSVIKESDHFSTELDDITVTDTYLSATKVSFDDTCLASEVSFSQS
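Agonist-mode FDSS calcium read (Ex 480/Em 530, 1 s cycles) in 1536-well TRHR cells with fluo-8 dye, after 10-cycle baseline and 23 nL compound addition; TRH at EC20 (10 nM final) added afterwards for the enhancer phase.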
TRHR enhancer – allosteric enhancers of human TRH receptor | P34981 | enhancement, % at 2 µM | 0.66% of 360,000 active | AID 493056 | TRHR cells, fluo-8 calcium fluorescence, EC20 TRH enhancement; in the data active means enhancement above about 30%; further: 0% is about no effect
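Enhancer read-out: after compound pinning and an initial kinetic agonist-mode read, an EC20 of TRH (10 nM final) was injected and fluo-8 calcium signal (Ex 480/Em 530) followed at 1 s/cycle for 100 cycles in TRHR-expressing cells.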
D1 ag – activates the human D1 dopamine receptor; HEK293 T-REx D1 cells, calcium flux, agonist mode; activation, % at 2 µM; 1% of 360,000 active; further: 0% is about no effect
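Tetracycline-induced HEK293 TREx D1 cells, force-coupled to calcium signalling, were dye-loaded with a no-wash calcium kit. Compound was pin-added after a 10 s baseline. Fluorescence was read kinetically at 1 cycle/s for 180 s, with calcium rises flagged as agonism.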
D1 antagonist – antagonists of human D1 dopamine receptor. activity change, negative = inhibition, % at 10 µM. AID 504652. 3.2% of 360,000 active. HEK293 TREx D1 cells, calcium flux, dopamine EC80; hits give low values; in the data active means activity change below about -30%; further: on the % scale 0 is the no-effect control and ±100 the full control effect
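Compound effects on dopamine-evoked calcium signalling were measured in tetracycline-induced HEK293 Trex D1 cells. Dopamine at EC80 followed a 180 s compound pre-read, and fluorescence was tracked kinetically for 180 s more.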
The depositor's hits bear a star; . = no result given; ! = not active in a repeat. Unless noted, no stated cut-off is given here; in the data, active means activation above about 30%; inactive means the rest.

SMILES | D1 potentiator | TRHR agonist | TRHR enhancer | D1 ag | D1 antagonist
CCOC(=O)c1c(C(C)(C)C)oc2ccc(O)cc12 | 3.0 | -1.0 | -4.6 | 88.2* | -1.5
O=C(CN1C(=O)C(=O)c2ccccc21)c1ccccc1 | 0.5 | -0.8 | 2.7 | -0.8 | 1.3
CCc1ccc(C2CC(=O)c3c([nH]c(C(=O)OCC4CCCCC4)c3C)C2)cc1 (stereo not given) | -3.2 | 0.9 | 18.8 | 0.9 | 8.2
CN(CCc1nc2ccccc2[nH]1)Cc1nc(CC2CC2)no1 | -2.5 | -0.2 | -0.5 | -0.1 | 3.5
CCc1ccccc1NC(=O)c1nnn(Cc2ccc(Cl)cc2)c1N | -0.8 | 7.9 | 13.5 | 56.0* | -2.4
CCCS(=O)(=O)c1nc(S(=O)(=O)c2ccc(C)cc2)c(NCCCN2CCOCC2)s1 | -4.8 | -0.8 | -2.2 | -0.1 | -31.6*
O=[N+]([O-])c1cc(C(F)(F)F)cc([N+](=O)[O-])c1N1CCN(S(=O)(=O)c2ccccc2)CC1 | -4.2 | 0.2 | -1.3 | 1.4 | -32.3*
CC1=NN(C(=O)c2ccc(Br)cc2)C(O)(C(F)(F)OC(F)(F)F)C1 (stereo not given) | 0.5 | 0.4 | -3.0 | 5.5 | -13.9
COc1ccc(-n2ncc(S(=O)(=O)c3ccccc3)c2-c2ccc(Cl)cc2)cc1 | -4.2 | -0.1 | 1.4 | 9.6 | -44.0*
Cc1ccc2cccc(NC(=O)c3cccc4c(Cl)cccc34)c2n1 | 2.6 | 1.8 | 17.6 | 0.7 | -3.1
COc1ccc(-c2cn3cccc(C)c3n2)cc1F | 8.6 | 1.3 | -2.8 | 4.3 | -37.5*
CCOc1ccccc1Nc1ncnc2c1cnn2-c1ccc(C)cc1 | 0.6 | -0.2 | -6.1 | -3.0 | -41.0*
COc1ccc(Cc2nnc(NC(=O)CSc3ccc(Cl)cc3)s2)cc1OC | 2.4 | 3.0 | 29.0 | 98.1* | 64.2
O=C(N/N=C/c1ccco1)c1cc(-c2ccc3ccccc3c2)n[nH]1 | 43.0* | 0.1 | -1.3 | 0.4 | 0.2
COCc1nc2ccccc2n1Cc1ccc(C(C)(C)C)cc1 | -4.8 | -0.1 | -2.8 | 1.9 | -5.7
OCc1cnc(SCc2ccccc2)n1Cc1ccccc1 | -1.8 | -0.1 | -6.7 | 3.4 | 2.1
CC(=O)c1ccc(NC(=O)CSc2nc(-c3ccccc3C)nc3c2c(=O)n(C)c(=O)n3C)cc1 | -3.3 | 0.0 | 3.5 | 2.0 | 5.8
COc1ccc(C(CCNCc2ccc(OC(C)C)cc2)c2ccccc2OC)cc1 (stereo not given) | 3.1 | 1.5 | 5.1 | 58.7* | 10.1
Cc1cc(C(=O)Nc2ccccc2Cl)c2ccccc2n1 | 1.6 | 1.0 | 6.6 | 3.1 | -4.2
Cc1ccccc1CN1CCN(C(=O)c2ccco2)CC1 | -5.3 | 0.3 | 0.8 | 1.0 | 7.6
Cn1c(=O)c2c(nc(NCc3cccnc3)n2Cc2ccccc2Cl)n(C)c1=O | 16.9 | -0.1 | 3.1 | 1.0 | -3.0
CC1(C)C(c2ccc(Cl)cc2)=[N+]([O-])C2(CCCC/C2=N\O)N1O (stereo not given) | -7.1 | -0.4 | 4.6 | 2.8 | -87.2*
COc1ccc(N2C(=O)CSC23C(=O)N(CC(=O)Nc2ccccc2F)c2ccccc23)cc1 (stereo not given) | -3.3 | -1.5 | -6.0 | 8.6 | -2.2
CC1=C(C(=O)Nc2ccccc2C)C(c2cccs2)n2nc(SCc3ccccc3)nc2N1 (stereo not given) | 0.2 | 0.5 | 5.1 | 7.1 | -8.2
Cc1cccc(C(C)(C)C)c1OCCN1CCCC1 | -4.8 | 0.2 | -2.1 | 3.8 | -31.7*
SMILES | D1 potentiator | TRHR agonist | TRHR enhancer | D1 ag | D1 antagonist
CCOC(=O)c1[nH]c(C)c(C(=O)NC2CCCCC2)c1C | -5.2 | 0.2 | 1.7 | 0.3 | -88.6*
O=C(CCC(=O)N1CCSc2ccccc21)NCc1ccccc1Cl | -6.3 | 0.0 | 0.4 | 9.4 | -14.2
COc1ccc(-c2nn(C)c3sc(C(=O)Nc4cccc(F)c4)cc23)cc1OC | -6.2 | -0.7 | -3.1 | 6.9 | -0.4
Cc1nc(Nc2ccc(S(N)(=O)=O)cc2)sc1C(=O)Nc1ccccc1 | -12.7 | 0.3 | 7.3 | 0.5 | -54.8*
O=[N+]([O-])c1c(NCCO)cc(N2CCN(Cc3ccc4c(c3)OCO4)CC2)c2nonc12 | -3.8 | -0.4 | -9.0 | 0.0 | 6.3
CCOc1ccc(NC(=O)NCc2ccc3c(c2)CCN3C(C)=O)cc1 | -0.6 | -0.5 | 3.1 | -0.7 | -6.4
COc1ccc(C(=O)NCCN2CCOCC2)cc1S(=O)(=O)Nc1ccc(C)cc1 | 9.6 | -0.1 | 0.3 | 5.6 | -35.9*
N#Cc1nc(Cc2cccc3ccccc23)oc1NCCCN1CCOCC1 | -11.2 | -0.1 | 15.5 | 8.3 | -42.0*
CCOC(=O)CC(NC(=O)CCc1c(C)nc2c(-c3ccccc3)c(C)nn2c1C)c1ccc(C)cc1 (stereo not given) | -3.0 | -0.1 | 0.9 | 4.0 | -6.6
O=S1(=O)CC/C(=N/Nc2ccccn2)c2cc(F)ccc21 | -0.6 | 0.3 | -4.2 | 0.4 | 0.2
Cc1ccc(-c2cn3cccnc3n2)cc1NC(=O)Cc1ccccc1 | 0.2 | 0.5 | 4.0 | 0.9 | -72.7*
Cc1ccc(-n2ncc3c(N4CCC(C(N)=O)CC4)ncnc32)c(C)c1 | -5.9 | -0.4 | 15.3 | 0.1 | -13.4
CCOC(=O)Cn1c(=O)n(C2CCCCC2)c2nc(-c3ccc(CC)cc3)nc(C(N)=O)c21 | 0.4 | 0.1 | -5.0 | 0.1 | 10.1
Cc1cc(NC(=O)C(=O)NCc2cccc(Cl)c2)no1 | 2.0 | 0.3 | 1.0 | 4.5 | -33.2*
CC(C)CNS(=O)(=O)c1ccc(CCC(=O)N2CCN(Cc3ccc4c(c3)OCO4)CC2)cc1 | -2.4 | 1.6 | -3.0 | 16.1 | -33.1*
COc1ccc2c(c1)c1c(c(=O)n(-c3ccccc3)c(=O)n1CC(=O)NCCC1=CCCCC1)n2C | -0.6 | -0.1 | 2.9 | -0.1 | -8.1
Cc1ccc2cc(CN(CC(C)C)C(=O)C3CCCO3)c(=O)[nH]c2c1 (stereo not given) | -5.0 | 0.2 | -2.5 | 0.2 | 10.6
CCOC(=O)c1cc(C)n(CC2CCC(C(=O)Nc3ccc(Cl)cc3)CC2)c1C (stereo not given) | -3.0 | 1.4 | 9.5 | 8.5 | -33.8*
Cc1ccc(CSCCNS(=O)(=O)c2ccc(C)cc2)cc1 | -5.5 | 0.7 | 5.8 | 7.2 | -40.1*
O=C(COc1ccc(Br)cc1CNCCc1ccccc1)NCc1ccccc1 | -7.7 | 1.8 | -2.6 | 28.0 | .
COc1ccccc1N1CCN(Cc2ccco2)CC1 | -1.6 | 0.0 | 0.1 | 3.0 | 4.1
Cc1ccc(CNC(=O)c2cnc3c(-c4ccc(F)cc4)c(C)nn3c2C)o1 | -8.6 | -0.6 | -5.9 | 1.7 | -42.8*

Bioassay records deposited in PubChem by National Center for Advancing Translational Sciences (NCATS).
